Records with an inconclusive call do not appear. Activity calls are given as the source filed them. Calls come from the whole dose curve.
Tests used:
[1] = target: Acetylcholinesterase (Homo sapiens) (UniProt P22303); test: Acetylcholinesterase (AChE) small molecule antagonists: colormetric cell-based qHTS assay (AID 1347395); note: nearly all actives have a fitted effect of over 30% in size
Summary of the method: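 After overnight attachment at 37 C, SH-SY5Y cells get 30 min compound exposure; detection cocktail (acetylthiocholine, DTNB) then incubates 90 min at 37 C, and absorbance reflects AChE-generated thiocholine.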

[2] = target: Acetylcholinesterase (Homo sapiens) (UniProt P22303); test: Acetylcholinesterase (AChE) small molecule antagonists: enzyme-based qHTS assay (AID 1347397); conditions: Potency: AChE enzyme activity inhibition; outcome: AChE enzyme activity inhibition; note: nearly all actives have a fitted effect of over 55% in size
Summary of the method: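 Tox21 library chemicals are tested in qHTS format against recombinant human AChE. The enzyme, dispensed at 50 mU/mL, sits with compound for 30 min at room temperature. A DTNB–acetylthiocholine cocktail follows, and colour is read after 10 min.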

[3] = target: Acetylcholinesterase (Homo sapiens) (UniProt P22303); test: Acetylcholinesterase (AChE) small molecule antagonists: fluorescence cell-based qHTS assay (AID 1347398); conditions: Potency: AChE activity; outcome: AChE activity; note: nearly all actives have a fitted effect of over 50% in size
Summary of the method: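 Cellular AChE inhibition: SH-SY5Y cells treated with test chemical for 30 min at 37 C, then acetylthiocholine hydrolysis followed over 40 min at room temperature via thiocholine-reactive Thiolite Green fluorescence (490/520 nm).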

[4] = target: Acetylcholinesterase (Homo sapiens) (UniProt P22303); test: Acetylcholinesterase (AChE) small molecule antagonists: enzyme-based qHTS assay with human liver microsomes (AID 1347399); conditions: Potency: qHTS inhibition; outcome: qHTS inhibition; note: nearly all actives have a fitted effect of over 60% in size
Summary of the method: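 Recombinant human AChE (50 mU/mL in the enzyme mix) and human liver microsomes (0.25 mg/mL final) were preincubated with compound and NADPH (0.25 mg/mL final) for 30 min at 37 C. Acetylthiocholine/DTNB was then added; thiocholine was read colorimetrically after 10 min at room temperature.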

Measured: Potency

Acetylcholinesterase (Homo sapiens), sequence (P22303 whole entry, looked up): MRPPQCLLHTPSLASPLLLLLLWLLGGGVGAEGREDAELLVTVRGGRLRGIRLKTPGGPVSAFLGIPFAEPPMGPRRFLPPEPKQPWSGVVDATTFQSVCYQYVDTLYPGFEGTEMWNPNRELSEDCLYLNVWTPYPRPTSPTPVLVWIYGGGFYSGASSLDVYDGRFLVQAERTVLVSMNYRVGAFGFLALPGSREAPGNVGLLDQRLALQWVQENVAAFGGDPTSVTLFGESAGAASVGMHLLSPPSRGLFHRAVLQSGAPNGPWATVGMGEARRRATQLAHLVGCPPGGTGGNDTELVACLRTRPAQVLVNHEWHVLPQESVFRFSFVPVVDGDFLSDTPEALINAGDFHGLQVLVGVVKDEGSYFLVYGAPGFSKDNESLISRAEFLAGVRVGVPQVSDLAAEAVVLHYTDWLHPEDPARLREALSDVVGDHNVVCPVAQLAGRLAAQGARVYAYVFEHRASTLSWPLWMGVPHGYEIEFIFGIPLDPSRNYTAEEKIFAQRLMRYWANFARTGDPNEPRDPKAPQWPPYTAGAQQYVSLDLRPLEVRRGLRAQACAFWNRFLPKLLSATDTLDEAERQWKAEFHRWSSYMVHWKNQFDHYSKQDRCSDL

COC(C)OC
inactive: all assays above

CCOCC(C)O (stereo unspecified)
inactive: all assays above

CC(NC(CCc1ccccc1)C(=O)O)C(=O)N1C(=O)N(C)CC1C(=O)O (stereo unspecified)
inactive: all assays above

CCCC1CCCC(=O)O1 (stereo unspecified)
inactive: all assays above

O=C(O)Cc1sc(-c2ccccc2)nc1-c1ccc(Cl)cc1
inactive: all assays above

CC[N+](CC)(CC)Cc1ccccc1
inactive: all assays above

Cc1ccccc1N=Nc1ccc(N=Nc2c(O)ccc3ccccc23)c(C)c1
inactive: all assays above

CCCCN1C(=O)[C@@H]([C@H](O)C2CCCCC2)NC(=O)C12CCN(Cc1ccc(Oc3ccc(C(=O)O)cc3)cc1)CC2
inactive: all assays above

CCCCCCC1CCC(=O)O1 (stereo unspecified)
inactive: all assays above

Nc1cc(C(=O)O)c(O)c(S(=O)(=O)O)c1
inactive: all assays above

O=C(O)/C=C/c1ccc(/C=C/C(=O)O)cc1
inactive: all assays above

CN(C)CCCOc1nn(Cc2ccccc2)c2ccccc12
inactive: all assays above

OCCC(F)(F)C(F)(F)C(F)(F)C(F)(F)C(F)(F)C(F)(F)F
inactive: all assays above

CC(C)(C)c1cc(CO)cc(C(C)(C)C)c1O
inactive: all assays above

From PubChem BioAssay (Tox21)
